In PubChem BioAssay (Tox21):
Records with an inconclusive call do not appear. A call without a number means that no potency is given here. The source made the active and inactive calls. Calls come from the whole dose curve; as a rule, active = well fitted cell-killing curve with a large enough effect in the repeat runs; inconclusive = weak or mixed curves, or effect the other way; inactive = no such curve, though single readings can be large or run the other way.

test: qHTS assay for small molecule activators of the heat shock response signaling pathway - cell viability counter screen (AID 743209); settings: HSE-bla HeLa viability, CellTiter-Glo luminescence, 5 h; series mostly up to 62.6 µM; note: nearly all actives have a fitted effect of over 50% in size
Excerpt: U.S. Tox21 Program National Center for Advancing Translational Sciences [NCATS] NIH Chemical Genomics Center [NCGC] U.S. Environmental Protection Agency [EPA] National Institutes of Environmental Health Sciences [NIEHS] National Toxicology Program [NTP] U.S. Food and Drug Administration [FDA] Tox21 Assay Overview: Various chemicals, environmental and physiological stress conditions may lead to the activation of heat shock response/ unfolded protein response (HSR/UPR). There are three heat shock transcription factors (HSFs) (HSF-1, -2, and -4) mediating transcriptional regulation of the human HSR. To identify the compounds that activate HSR signaling, HSE-bla HeLa cell line (Invitrogen, Carlsbad, CA, USA) containing a beta-lactamase reporter gene under the control of the heat shock response elements was used to screen Tox21 10K compound library. The cytotoxicity of the Tox21 compound library against the HSE-bla HeLa cell line was tested in parallel by measuring the cell viability using CellTiter-Glo assay (Promega, Madison, WI) in the same wells.
Tox21 Assay Protocol Summary: The CellSensor HSE-bla HeLa cells (Invitrogen, Carlsbad, CA, USA) were dispensed at 1500 cells/6uL/well into 1536-well black wall/clear bottom plates using a Multidrop combi (Thermo Fisher Scientific, Waltham, MA) dispenser. After the assay plates were incubated at 37 C and 5% CO2 overnight, 23 nL of compounds dissolved in DMSO, positive controls or DMSO only was transferred to the assay plate by a Pintool station (Kalypsys, San Diego, CA). The plates were incubated at 37 C for 5 h. After 1 uL of LiveBLAzerTM B/G FRET substrate was added using a Flying Reagent Dispenser (FRD, Beckman Coulter, Indianapolis, IN, USA), the plates were incubated at room temperature for 2.5 h, and fluorescence intensity was measured by an Envision plate reader (PerkinElmer, Shelton, CT). For cell viability readout that measures cytotoxicity, 3 ul/well of CellTiter-Glo reagent was added into the assay plates using a FRD. After 30 min incubation at room temperature, the luminescence intensity in the plates was measured using a ViewLux (PerkinElmer) plate reader.

Row | Structure (SMILES) | Potency
1 | CN(C)CC/C=C1/c2ccccc2COc2ccc(CC(=O)O)cc21 | inactive
2 | CC(C)c1ccc(C=O)cc1 | inactive
3 | CCCCOCCOC(=O)COc1ccc(Cl)cc1Cl | inactive
4 | Cc1ccc2c(c1)C(=O)c1ccccc1C2=O | inactive
5 | CCC(C)OC(C)CC (stereo not given) | inactive
6 | C=CC/C=C/C | inactive
7 | CC(=O)OC1CCCCC1C(C)(C)C (stereo not given) | inactive
8 | CC(N)CCCC(C)(C)O (stereo not given) | inactive
9 | CCCCCCC1(C)CCC(=O)O1 (stereo not given) | inactive
10 | CC(C)NCC(O)c1ccc2ccccc2c1 (stereo not given) | inactive
11 | CC(=O)C1C(=O)C=C(C)OC1=O (stereo not given) | inactive
12 | CCN1CCCC1CN (stereo not given) | inactive
13 | CCCCC1CCC(O)CC1 (stereo not given) | inactive
14 | O=[N+]([O-])c1c(Cl)cc(Cl)cc1Cl | inactive
15 | CC1c2ccccc2CN1NC(=O)c1ccc(Cl)c(S(N)(=O)=O)c1 (stereo not given) | inactive
16 | O=C1CCC(=O)N1Cl | inactive
17 | C=CC(=O)OCC1CCCO1 (stereo not given) | inactive
18 | CCCC(=O)OC/C=C(\C)CCC=C(C)C | inactive
19 | CN(C)CCCCl | inactive
20 | O=C1OCCO1 | inactive

Row | Structure (SMILES) | Potency
21 | CC(C)(CO)C(O)C(=O)NCCCO (stereo not given) | inactive
22 | c1ccc(B(c2ccccc2)c2ccccc2)cc1 | inactive
23 | CCC(=O)CC | inactive
24 | CC(=O)O[C@@H]1CC2CCC1(C)C2(C)C (stereo not given in full) | inactive
25 | CC1CCc2c(N3CCC(O)CC3)c(F)cc3c(=O)c(C(=O)O)cn1c23 (stereo not given) | inactive
26 | CCc1occc(=O)c1O | inactive
27 | C=C(C)c1cccc(C(C)(C)N=C=O)c1 | inactive
28 | CC(C)COC(=O)c1ccccc1 | inactive
29 | C[Si]1(C)O[Si](C)(C)O[Si](C)(C)O[Si](C)(C)O[Si](C)(C)O1 | inactive
30 | CC(=O)O[C@H]1C[C@@H]2CC[C@@]1(C)C2(C)C | inactive
31 | O=Cc1ccccc1Cl | inactive
32 | C=CCSSCCC | inactive
33 | CCCCOC(=O)[C@H](C)O | inactive
34 | Cc1cc(C)c(C(=O)O)c(C)c1 | inactive
35 | CCCCCCCCCCCCCCCCCC#N | inactive
36 | Cn1c(=O)c2c(ncn2CCO)n(C)c1=O | inactive
37 | CC(C)(C)NC[C@H](O)COc1cccc2c1CCCC2=O | inactive
38 | C[C@@H](O)C(=O)O | inactive
39 | Nc1nc(-c2ccccc2)c(Br)c(=O)[nH]1 | inactive
40 | CC(CO)(CO)CO | inactive
